Each structure is given as a SMILES string. Active and inactive are the calls of the source.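 Rule for the calls: active = compounds killing one labelled cell type while sparing the other, by normalised counts and ratio limits, not self-fluorescent; inactive = the rest.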

A short description of the first assay: differential killing of epithelial or mesenchymal cells, primary screen, imaging, PC-3E GFP, TEM4-18 mCherry, co-culture (AID 1345086).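 For red/green cell ratio (normalised): normalised mesenchymal count divided by normalised epithelial count so high means epithelial killing.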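 Note: cells exposed to compound for 72 h before imaging.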 The conditions noted are these: imaging cell counts, at 1 µM, actives lie on both sides.
With `CC(O)CN1CCN(CC(=O)[O-])CCN(CC(=O)[O-])CCN(CC(=O)[O-])CC1.[Gd+3]` (stereo not drawn), the red/green cell ratio (normalised) was 0.9 (inactive).
On the same count and under the same terms, with `CC(C)c1c(CN(C)C(C)Cc2ccccc2)n(C)n(-c2ccccc2)c1=O` (stereo not drawn) the figure was 1.06 (inactive); with `O=[N+]([O-])c1ccc([As](=O)(O)O)cc1`, 0.85 (inactive).
Take `COc1ccc(CN2CCNCC2)c(OC)c1OC`: the red/green cell ratio (normalised) was 0.94 (inactive).
Take `COP(=O)(OC)C(O)C(Cl)(Cl)Cl` (stereo not drawn): the red/green cell ratio (normalised) is 0.95 (inactive).
On the same count and under the same terms, with `O=c1n(Cl)c(=O)n(Cl)c(=O)n1Cl` the figure was 0.94 (inactive).
With `CCOC(=O)CC(SP(=S)(OC)OC)C(=O)OCC` (stereo not drawn), the red/green cell ratio (normalised) was 1.05 (inactive).
Still for that read-out and setting: under `O=C(O)Cc1ccccc1` stands 0.91 (inactive).

Staying with this assay, now noted: imaging cell counts, measured here: epithelial PC-3E GFP cell survival, at 1 µM.
Take `CC(O)CN1CCN(CC(=O)[O-])CCN(CC(=O)[O-])CCN(CC(=O)[O-])CC1.[Gd+3]` (stereo not drawn): the normalised cell number turned out to be 1.27.
Molecule `CC(C)c1c(CN(C)C(C)Cc2ccccc2)n(C)n(-c2ccccc2)c1=O` (stereo not drawn) registered a normalised cell number of 0.93.
With `O=[N+]([O-])c1ccc([As](=O)(O)O)cc1`, the normalised cell number was determined as 1.16.
As to `COP(=O)(OC)OC=C(Cl)Cl`, the normalised cell number came out at 1.09.
On the same count and under the same terms, with `COc1ccc(CN2CCNCC2)c(OC)c1OC` the figure was 1.11; with `COP(=O)(OC)C(O)C(Cl)(Cl)Cl` (stereo not drawn), 0.96.
Still for that read-out and setting: under `O=c1n(Cl)c(=O)n(Cl)c(=O)n1Cl` stands 1.07.
As to `CCOC(=O)CC(SP(=S)(OC)OC)C(=O)OCC` (stereo not drawn), the normalised cell number is 1.11.
On the same count and under the same terms, with `O=C(O)Cc1ccccc1` the figure was 1.01; with `CNCC(=O)c1ccc(O)c(O)c1`, 1.18.
